Source: PubChem BioAssay
PI4K2A inh: PI4K2A (human) kinase inhibition; Q9BTU6; purified PI4K2A, ADP-Glo luminescence, 1 h; hits give low values; activity change, negative = inhibition, % at 76.9 µM; actives 0.13% (n = 420,000); in the data active = activity change below about -50%; inconclusive = mostly about -30% to -49%;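 note: -100% = wells without enzyme as full effect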
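ADP-Glo luminescence measured ADP generated by PI4K2A enzyme (4 ug/mL before mixing) with 1.2 mM PI substrate (pre-mix) and 300 microM ATP (pre-mix). Tris pH7.5 buffer with MgCl2, Triton X-100; 1 h reaction at ambient temperature.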
GALK inh: inhibitors of human galactokinase. P51570. Purified GALK, Kinase-Glo residual ATP luminescence. Potency, µM (titrated, usually from 57.5 µM), inactives show at the highest dose activity change, negative = inhibition, usual class: inhibitors. actives 0.007% (n = 270,000). AID 1868; note: potency is the fitted concentration of half-maximal effect
Target sequence (P51570 whole entry, looked up): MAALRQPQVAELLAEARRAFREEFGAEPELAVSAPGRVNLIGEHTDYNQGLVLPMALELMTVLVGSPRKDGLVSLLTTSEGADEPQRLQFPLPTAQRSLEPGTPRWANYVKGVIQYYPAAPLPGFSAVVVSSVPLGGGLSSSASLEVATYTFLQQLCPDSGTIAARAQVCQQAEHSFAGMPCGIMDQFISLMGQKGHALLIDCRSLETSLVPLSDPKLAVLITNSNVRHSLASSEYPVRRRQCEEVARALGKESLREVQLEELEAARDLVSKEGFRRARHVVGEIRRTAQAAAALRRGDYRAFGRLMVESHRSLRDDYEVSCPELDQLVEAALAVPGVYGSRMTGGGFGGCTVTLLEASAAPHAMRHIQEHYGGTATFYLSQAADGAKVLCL
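Galactose (100 uM) and ATP (35 uM) were turned over by 5 nM GALK for 1 h at RT. Kinase-Glo Plus then converted the remaining ATP into a luminescent signal.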
FBPA coupling cs: coupling enzyme interference in Giardia aldolase counter-screen | coupling enzyme system counterscreen, AmpLite Red fluorescence | activity change, negative = inhibition, % at 58.2 µM, hits read low | actives 0.67% (n = 290,000) | AID 2472; in the data active = activity change below about -30%
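Counterscreen lacking aldolase: glyceraldehyde-3-phosphate coupling-enzyme reagent preincubated 10 min at RT with compound (at 57.5 uM final), then substrate/coupling system with AmpLite Red added; fluorescence read at 525/598 nm after 20 min RT.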
rTrxR1 inhibitor: inhibitors of rat thioredoxin reductase 1 | Potency, µM (doses to about 114 µM), for the others: at the top dose activity change, negative = inhibition, most hits filed as inhibitors | recombinant rTrxR1, NADPH fluorescence consumption, selenite substrate | AID 588453 | O89049 | actives 1% (n = 390,000); note: potency is the fitted concentration of half-maximal effect; nearly all actives have a fitted effect of over 65% in size
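Rat TrxR1 (90 nM in the dispensed reagent) was pre-reduced with 400 uM NADPH for 5 min at room temperature, then incubated with compound for 15 min. After 400 uM selenite was added, NADPH fluorescence (Ex 340/Em 450 nm) was followed for 8 min.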
Giardia killer: Giardia lamblia killing; Giardia lamblia trophozoite viability; activity change, % at 7.66 µM, hits read low; actives 0.15% (n = 340,000); in the data active = activity change below about -80%; inconclusive = between about -30% and that limit;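 note: parasites exposed to compound for two days anaerobically before the ATP read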
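Killing of trophozoites was scored by loss of ATP luminescence after a 48 hrs anaerobic exposure to compounds at 37 deg C, using 100 cells per well.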
TrxR1 substrate: rat thioredoxin reductase 1 substrate activity | O89049 | purified TrxR1 substrate turnover, NADPH consumption readout | Potency, µM (doses to about 114 µM), inactives show top-dose activity change, negative = substrate turnover | actives 0.01% (n = 390,000); note: potency is the fitted concentration of half-maximal effect; nearly all actives have a fitted effect of over 50% in size
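Rat TrxR1, dispensed at 90 nM, was prereduced with 400 uM NADPH (final) for 5 min at ~22 deg C, then incubated with compound 15 min before 400 uM selenite. A first-read NADPH fluorescence drop versus no-compound background flagged substrates.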
Active calls of the source: *; ? = inconclusive; / = no result shown; [ ] = another dose, or the depositor's remark. Hits are enriched below; roughly 1.5% of the tested compounds scored in any of these assays. Unless noted, calls come from the whole dose curve; as a rule, active = well fitted curve in the direction sought with a large enough effect; inconclusive = small, poorly fitted or top-dose-only effect, or another doubt; inactive = no such curve, though single readings can be large; an effect the other way counts as inactive or inconclusive. Unless noted, % is set by controls: 0 for no effect and ±100 for the full control effect.

SMILES	PI4K2A inh	GALK inh	FBPA coupling cs	rTrxR1 inhibitor	Giardia killer	TrxR1 substrate
CC(C)(C)N1C(=O)[C@H]2[C@H]3[C@H](O)[C@H](O)C/C(=N/NC(=O)OCc4ccccc4)[C@@H]3CC[C@@H]2C1=O	/	/	0.6	/	/	/
CCN(CC)C(=O)c1ccc2c(c1[N+](=O)[O-])C(=O)c1ccccc1C2=O	/	0.0%	-41.9*	/	/	/
COc1ccc(C2C(CC(=O)O)=C(O)C(=O)N2c2ccccc2)cc1 (centres undefined)	0.1	-1.5%	3.0	31.6µM*	-20.5	2.6%
S=c1[nH]nc(-c2ccccc2)n1/N=C/C=C/c1ccco1	-4.3	-0.8%	-0.6	-34.2%	10.2	-13.0%
O=C(C1CCCN(S(=O)(=O)c2cccc3nsnc23)C1)N1CCN(c2ccccc2)CC1 (centres undefined)	-4.3	/	/	11.7%	/	-7.0%
CC(=O)Oc1cc(-c2coc3cc(OC(C)=O)c(OC(C)=O)c(OC(C)=O)c3c2=O)cc(OC(C)=O)c1OC(C)=O	/	/	-51.2*	/	/	/
Cc1cc(C(=O)COc2cccnc2[N+](=O)[O-])c(C)n1-c1ccccc1	3.9	-0.3%	0.1	-3.5%[57.1 µM]	-88.5*	3.8%[57.1 µM]
CCOC(=O)c1ccc(COC(=O)c2ccc3c(c2)-c2ccccc2C3=O)cc1	2.2	3.0%	-1.0	8.3%	0.5	1.1%
CC(C)(C)C(=O)[C@@H]1[C@@H]2C(=O)N(c3ccc4c(c3)OCCO4)C(=O)[C@@H]2C2c3ccccc3C=CN21 (some centres undefined)	-13.9	-3.9%	-30.1*	-4.9%[57.1 µM]	3.0	-9.9%[57.1 µM]
Cc1ccc(/C=N/Nc2ccnc3cc(Cl)ccc23)c(C)c1	1.4	1.2%	-3.2	-21.7%	-87.9*	-10.2%
CCN(CC)CCC(c1ccc(N(C)C)cc1)c1c(OC)cc(OC)c2c1OC(=O)CC2c1ccc(N(C)C)cc1 (centres undefined)	/	/	0.4	?	27.0	2.0%
Oc1ccc(CNc2ccccc2)c2cccnc12	-12.3	5.1%	-7.0	?	-21.0	-3.5%
C=CC[C@H](c1ccc(F)cc1)N(CC(C)C)S(=O)(=O)C=C	/	/	/	-0.2%	/	-7.7%
O=S(=O)(c1ccc(Cl)cc1)N1CCN(Cc2ccc(O)c3ncccc23)CC1	3.5	3.4%	1.7	3.9%[57.1 µM]	4.7	-5.3%[57.1 µM]
O=[N+]([O-])c1ccc(/C=[N+](\[O-])[C@@H]2CCCC[C@@H]2/[N+]([O-])=C/c2ccc([N+](=O)[O-])o2)o1	-6.8	-2.5%	-12.6	?	-82.2*	10.6%[57.1 µM]
O=C(OC1CCCCC1)c1ccc2c(c1)C1C=CCC1C(C(=O)O)N2 (centres undefined)	/	-0.9%	0.7	/	/	/
CN(C)c1cccc2c1c(NC(=O)c1ccc(Cl)cc1)nn2C	-6.4	-1.2%	-36.7*	-11.1%	13.9	?
Clc1ccc(Cn2c(/C=C/c3ccco3)nc3ccccc32)cc1	-9.5	-3.1%	-0.5	44.7µM*	-4.1	12.6%
O=[N+]([O-])c1nn(-c2ccccc2)[n+]([O-])c1N1CCN(c2ccccc2)CC1	9.3	2.0%	2.7	10.3%[57.1 µM]	-81.1*	-9.0%[57.1 µM]
CCc1cccc(CC)c1NC(=S)NCCc1ccc(O)c(O)c1	2.5	9.5%	-7.5	6.31µM*	-4.3	-8.5%
Clc1nc(CN2CCOCC2)nc2sc3c(c12)CCC3	-2.9	1.0%	1.1	3.3%	-21.2	4.7%
CCc1ccc(C(=O)C[N+]2(C)CCOCC2)cc1	/	/	/	43.3%	/	18.5%
O=C(CSc1nnc(-c2ccncc2)n1Cc1ccco1)Nc1nccs1	3.3	-4.6%	-3.6	9.4%[11.4 µM]	-19.4	-23.6%[11.4 µM]
N#C/C(=C\c1ccc(N2CCOCC2)o1)c1ccccc1	-5.4	4.7%	-44.1*	3.55µM*	-2.5	-3.4%
Oc1cc(O)c(CN2CCOCC2)cc1CN1CCOCC1	-2.5	/	/	11.2µM*	-17.9	-4.4%
COc1ccc(C2(CNC(=O)/C=C\c3ccco3)CCCC2)cc1OC	-6.9	0.1%	-5.7	10µM*	-0.8	-1.2%
COc1cc(C(C#N)N2CCCCC2)ccc1O (centres undefined)	9.7	1.2%	-20.2	8.9%[57.1 µM]	-1.6	-3.8%[57.1 µM]
O=C(/C=C/c1ccc(Br)o1)NCc1ccccc1	-22.5	0.6%	-0.3	3.98µM*	40.6	1.7%
Nc1ccc2cccnc2c1	/	/	/	6.6%	/	-5.0%
c1ccc2nc(-c3nc4ccccc4[nH]3)ccc2c1	-65.9*	7.5%	-7.0	16.2%	?	15.6%
